# Test results reported in PubChem BioAssay (NCI).
# This is part of a sample that, as a whole, favours compounds with a hit. Of some 79,000 tested, about 15% had one in any assay. A number with no mark means an inactive call. The source made the active and inactive calls. No stated cut-off is given here; in the data, active means growth inhibition above about 70%; inactive means the rest.
# Key:
# [1] = NCI Yeast Anticancer Drug Screen. Data for the rad52 strain (AID 147);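 further: 0% = growth of vehicle-treated control cultures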; conditions: S. cerevisiae rad52 mutant growth inhibition, hits give high values
# Outline: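 Growth of repair-deficient yeast cells was compared between compound-treated and vehicle-treated cultures to give percent inhibition.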
# [2] = NCI Yeast Anticancer Drug Screen. Data for the wt1 strain (AID 149);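 further: 0% = growth of vehicle-treated wt1 cultures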; conditions: S. cerevisiae wt1 strain (SPY 50644) growth inhibition, hits give high values
# Outline: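 Growth inhibition read against vehicle controls after compound exposure of the wt1 yeast strain.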
# [3] = NCI Yeast Anticancer Drug Screen. Data for the rad50EPP+ strain (AID 151);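 further: 0% = growth of vehicle-treated control cultures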; conditions: S. cerevisiae rad50 mutant strain, hits give high values
# Outline: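 Measured: growth inhibition of rad50EPP+ yeast. Reference: vehicle-treated controls. Screen uses strains with defined genetic alterations in DNA damage repair or cell cycle control.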
# [4] = NCI Yeast Anticancer Drug Screen. Data for the mgt1 strain (AID 153); conditions: S. cerevisiae mgt1 mutant growth inhibition, hits give high values
# Outline: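 Compounds were applied to mgt1 mutant yeast, and growth was then compared against vehicle-treated control cultures to give percent inhibition.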
# [5] = NCI Yeast Anticancer Drug Screen. Data for the rad50 strain (AID 155);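 further: 0% = growth of vehicle-only cultures of the same strain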; conditions: S. cerevisiae rad50 strain growth inhibition, hits give high values
# Outline: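 Readout: growth inhibition relative to vehicle-treated cultures. Compound exposure was carried out in a genetically defined yeast strain deficient in DNA damage repair.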
# [6] = NCI Yeast Anticancer Drug Screen. Data for the mec2-1 strain (AID 157); conditions: S. cerevisiae mec2-1 strain, hits give high values
# Outline: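 Compounds were applied to mec2-1 yeast cells. Their growth was then compared with that of vehicle-treated cultures to give growth inhibition.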
# [7] = NCI Yeast Anticancer Drug Screen. Data for the rad14 strain (AID 159);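 further: 0% = growth of vehicle-treated control cultures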; conditions: S. cerevisiae rad14 strain growth inhibition, hits give high values
# Outline: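 Growth inhibition vs vehicle controls; genetically altered yeast strain (DNA damage repair defect) treated with test compounds.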
# [8] = NCI Yeast Anticancer Drug Screen. Data for the sgs1 mgt1 strain (AID 161);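 further: 0% = growth of cultures given vehicle only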; conditions: S. cerevisiae sgs1 mgt1 strain, hits give high values
# Outline: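 Growth of a repair-deficient yeast mutant was monitored after compound treatment and expressed as inhibition relative to vehicle-treated cultures.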
# [9] = NCI Yeast Anticancer Drug Screen. Data for the CLN2oe strain (AID 163);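 further: 0% = growth of vehicle-only control cultures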; conditions: S. cerevisiae CLN2oe strain, hits give high values
# Outline: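 Cells of an engineered yeast line with disturbed cell-cycle regulation are treated with compound. Inhibition of growth is then calculated relative to the vehicle-treated reference.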
# [10] = NCI Yeast Anticancer Drug Screen. Data for the cln2 rad14 strain (AID 165);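 further: 0% = growth equal to vehicle treated cultures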; conditions: S. cerevisiae cln2 rad14 strain, hits give high values
# Outline: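 Strain: cln2 rad14 yeast, altered in cell cycle control and DNA damage repair. Read-out: growth inhibition vs vehicle.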
# [11] = NCI Yeast Anticancer Drug Screen. Data for the bub3 strain (AID 167); conditions: S. cerevisiae bub3 mutant strain, hits give high values
# Outline: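 Readout: yeast growth inhibition, expressed relative to vehicle-only wells. The test organism is a mutant strain from a panel with lesions in DNA repair or checkpoint genes.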
# [12] = NCI Yeast Anticancer Drug Screen. Data for the wt2 strain (AID 169);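 further: 0% = growth of vehicle-treated yeast cultures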; conditions: S. cerevisiae wt2 strain growth inhibition, hits give high values
# Outline: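 Growth of compound-treated yeast is measured and expressed as inhibition relative to vehicle-only controls.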
# [13] = NCI Yeast Anticancer Drug Screen. Data for the sgs1 strain (AID 173);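 further: 0% = growth of vehicle-only control cultures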; conditions: S. cerevisiae sgs1 mutant, hits give high values
# Outline: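 Strain with an altered DNA repair or cell cycle pathway exposed to compound. Growth then measured. Value = inhibition versus vehicle control.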
# [14] = NCI Yeast Anticancer Drug Screen. Data for the mlh1 rad18 strain (AID 175); conditions: S. cerevisiae mlh1 rad18 strain growth inhibition, hits give high values
# Outline: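 A repair-deficient yeast strain is exposed to test compound, and growth is scored relative to vehicle-treated controls.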
# [15] = NCI Yeast Anticancer Drug Screen. Data for the rad18 strain (AID 177); conditions: S. cerevisiae rad18 mutant growth inhibition, hits give high values
# Outline: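 DNA-repair-defective yeast; compound treatment; growth inhibition scored against vehicle.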
# [16] = NCI Yeast Anticancer Drug Screen. Data for the mlh1 strain (AID 171);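 further: 0% = growth of vehicle-treated control cultures of the same strain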; conditions: S. cerevisiae mlh1 strain growth inhibition, hits give high values
# Outline: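 Test agents were incubated with yeast bearing a defined DNA damage repair or cell cycle control alteration; values are growth inhibition normalised to vehicle-treated cultures.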
# [17] = at 5.0 µM (retest, dose inferred, filed as 0.5)
# [18] = at 50.0 µM (retest, dose inferred, filed as 5.0)
smiles,measurement,setting,value
O=[N+]([O-])c1cc(S(=O)(=O)F)ccc1Cl,growth inhibition,[1]; at 1.2 µM,20%
same,growth inhibition,[1]; at 3.7 µM,24%
same,growth inhibition,[1]; at 11.0 µM,49%
same,growth inhibition,[1]; at 33.0 µM,94% (active)
same,growth inhibition,[1]; at 100.0 µM,98% (active)
same,growth inhibition,[2]; at 1.2 µM,27%
same,growth inhibition,[2]; at 3.7 µM,28%
same,growth inhibition,[2]; at 11.0 µM,9%
same,growth inhibition,[2]; at 33.0 µM,93% (active)
same,growth inhibition,[2]; at 100.0 µM,99% (active)
same,growth inhibition,[3]; at 1.2 µM,13%
same,growth inhibition,[3]; at 3.7 µM,20%
same,growth inhibition,[3]; at 11.0 µM,47%
same,growth inhibition,[3]; at 33.0 µM,82% (active)
same,growth inhibition,[3]; at 100.0 µM,99% (active)
same,growth inhibition,[4]; at 1.2 µM,11%
same,growth inhibition,[4]; at 3.7 µM,20%
same,growth inhibition,[4]; at 11.0 µM,18%
same,growth inhibition,[4]; at 33.0 µM,93% (active)
same,growth inhibition,[4]; at 100.0 µM,99% (active)
same,growth inhibition,[5]; at 1.2 µM,18%
same,growth inhibition,[5]; at 3.7 µM,20%
same,growth inhibition,[5]; [17],51%
same,growth inhibition,[5]; at 11.0 µM,38%
same,growth inhibition,[5]; at 33.0 µM,94% (active)
same,growth inhibition,[5]; [18],57%
same,growth inhibition,[5]; at 50.0 µM,92.5% (active)
same,growth inhibition,[5]; at 100.0 µM,100% (active)
same,growth inhibition,[6]; at 1.2 µM,27%
same,growth inhibition,[6]; at 3.7 µM,25%
same,growth inhibition,[6]; [17],50%
same,growth inhibition,[6]; at 11.0 µM,35%
same,growth inhibition,[6]; at 33.0 µM,95% (active)
same,growth inhibition,[6]; [18],62%
same,growth inhibition,[6]; at 50.0 µM,94.5% (active)
same,growth inhibition,[6]; at 100.0 µM,100% (active)
same,growth inhibition,[7]; at 1.2 µM,1%
same,growth inhibition,[7]; at 3.7 µM,-6%
same,growth inhibition,[7]; at 11.0 µM,7%
same,growth inhibition,[7]; at 33.0 µM,94% (active)
same,growth inhibition,[7]; at 100.0 µM,99% (active)
same,growth inhibition,[8]; [17],11%
same,growth inhibition,[8]; [18],100% (active)
same,growth inhibition,[8]; at 50.0 µM,93.4% (active)
same,growth inhibition,[9]; at 1.2 µM,26%
same,growth inhibition,[9]; at 3.7 µM,20%
same,growth inhibition,[9]; at 11.0 µM,39%
same,growth inhibition,[9]; at 33.0 µM,93% (active)
same,growth inhibition,[9]; at 100.0 µM,98% (active)
same,growth inhibition,[10]; [17],27%
same,growth inhibition,[10]; [18],100% (active)
same,growth inhibition,[10]; at 50.0 µM,92.4% (active)
same,growth inhibition,[11]; at 1.2 µM,-10%
same,growth inhibition,[11]; at 3.7 µM,-6%
same,growth inhibition,[11]; [17],39%
same,growth inhibition,[11]; at 11.0 µM,1%
same,growth inhibition,[11]; at 33.0 µM,90% (active)
same,growth inhibition,[11]; [18],99% (active)
same,growth inhibition,[11]; at 50.0 µM,93.2% (active)
same,growth inhibition,[11]; at 100.0 µM,98% (active)
same,growth inhibition,[12]; at 1.2 µM,-11%
same,growth inhibition,[12]; at 3.7 µM,-4%
same,growth inhibition,[12]; at 11.0 µM,17%
same,growth inhibition,[12]; at 33.0 µM,85% (active)
same,growth inhibition,[12]; at 100.0 µM,98% (active)
same,growth inhibition,[13]; at 1.2 µM,6%
same,growth inhibition,[13]; at 3.7 µM,13%
same,growth inhibition,[13]; at 11.0 µM,50%
same,growth inhibition,[13]; at 33.0 µM,97% (active)
same,growth inhibition,[13]; at 100.0 µM,98% (active)
same,growth inhibition,[14]; [17],32%
same,growth inhibition,[14]; [18],54%
same,growth inhibition,[14]; at 50.0 µM,92.8% (active)
same,growth inhibition,[15]; at 1.2 µM,4%
same,growth inhibition,[15]; at 3.7 µM,15%
same,growth inhibition,[15]; at 11.0 µM,30%
same,growth inhibition,[15]; at 33.0 µM,92% (active)
same,growth inhibition,[15]; at 100.0 µM,99% (active)
O=[N+]([O-])c1oc2ccc3ccccc3c2c1CCO,growth inhibition,[1]; at 1.2 µM,89% (active)
same,growth inhibition,[1]; at 3.7 µM,94% (active)
same,growth inhibition,[1]; at 11.0 µM,97% (active)
same,growth inhibition,[1]; at 33.0 µM,98% (active)
same,growth inhibition,[1]; at 100.0 µM,98% (active)
same,growth inhibition,[2]; at 1.2 µM,2%
same,growth inhibition,[2]; at 3.7 µM,14%
same,growth inhibition,[2]; at 11.0 µM,75% (active)
same,growth inhibition,[2]; at 33.0 µM,97% (active)
same,growth inhibition,[2]; at 100.0 µM,98% (active)
same,growth inhibition,[3]; at 1.2 µM,63%
same,growth inhibition,[3]; at 3.7 µM,84% (active)
same,growth inhibition,[3]; at 11.0 µM,95% (active)
same,growth inhibition,[3]; at 33.0 µM,97% (active)
same,growth inhibition,[3]; at 100.0 µM,98% (active)
same,growth inhibition,[4]; at 1.2 µM,7%
same,growth inhibition,[4]; at 3.7 µM,27%
same,growth inhibition,[4]; at 11.0 µM,85% (active)
same,growth inhibition,[4]; at 33.0 µM,98% (active)
same,growth inhibition,[4]; at 100.0 µM,99% (active)
same,growth inhibition,[5]; at 1.2 µM,83% (active)
same,growth inhibition,[5]; at 3.7 µM,90% (active)
same,growth inhibition,[5]; [17],89% (active)
same,growth inhibition,[5]; at 11.0 µM,96% (active)
same,growth inhibition,[5]; at 33.0 µM,98% (active)
same,growth inhibition,[5]; [18],99% (active)
same,growth inhibition,[5]; at 50.0 µM,99% (active)
same,growth inhibition,[5]; at 100.0 µM,98% (active)
same,growth inhibition,[6]; at 1.2 µM,79% (active)
same,growth inhibition,[6]; at 3.7 µM,92% (active)
same,growth inhibition,[6]; [17],97% (active)
same,growth inhibition,[6]; at 11.0 µM,98% (active)
same,growth inhibition,[6]; at 33.0 µM,99% (active)
same,growth inhibition,[6]; [18],99% (active)
same,growth inhibition,[6]; at 50.0 µM,98.2% (active)
same,growth inhibition,[6]; at 100.0 µM,99% (active)
same,growth inhibition,[7]; at 1.2 µM,94% (active)
same,growth inhibition,[7]; at 3.7 µM,97% (active)
same,growth inhibition,[7]; at 11.0 µM,98% (active)
same,growth inhibition,[7]; at 33.0 µM,99% (active)
same,growth inhibition,[7]; at 100.0 µM,99% (active)
same,growth inhibition,[8]; [17],92% (active)
same,growth inhibition,[8]; [18],98% (active)
same,growth inhibition,[8]; at 50.0 µM,99.3% (active)
same,growth inhibition,[9]; at 1.2 µM,29%
same,growth inhibition,[9]; at 3.7 µM,66%
same,growth inhibition,[9]; at 11.0 µM,87% (active)
same,growth inhibition,[9]; at 33.0 µM,97% (active)
same,growth inhibition,[9]; at 100.0 µM,99% (active)
same,growth inhibition,[10]; [17],98% (active)
same,growth inhibition,[10]; [18],99% (active)
same,growth inhibition,[10]; at 50.0 µM,98.5% (active)
same,growth inhibition,[11]; at 1.2 µM,-17%
same,growth inhibition,[11]; at 3.7 µM,-3%
same,growth inhibition,[11]; [17],14%
same,growth inhibition,[11]; at 11.0 µM,78% (active)
same,growth inhibition,[11]; at 33.0 µM,98% (active)
same,growth inhibition,[11]; [18],99% (active)
same,growth inhibition,[11]; at 50.0 µM,97.8% (active)
same,growth inhibition,[11]; at 100.0 µM,99% (active)
same,growth inhibition,[16]; at 1.2 µM,10%
same,growth inhibition,[16]; at 3.7 µM,44%
same,growth inhibition,[16]; at 11.0 µM,88% (active)
same,growth inhibition,[16]; at 33.0 µM,98% (active)
same,growth inhibition,[16]; at 100.0 µM,99% (active)
same,growth inhibition,[14]; [17],95% (active)
same,growth inhibition,[14]; [18],99% (active)
same,growth inhibition,[14]; at 50.0 µM,96.7% (active)
same,growth inhibition,[15]; at 1.2 µM,97% (active)
same,growth inhibition,[15]; at 3.7 µM,96% (active)
same,growth inhibition,[15]; at 11.0 µM,97% (active)
same,growth inhibition,[15]; at 33.0 µM,98% (active)
same,growth inhibition,[15]; at 100.0 µM,99% (active)
